Data reported in PubChem BioAssay.
The source made the active and inactive calls.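 Rule for the calls, unless noted: active = fluorescence slope after compound addition differing from the mean of all screened samples at 99.7% confidence, in either direction; inactive = the rest.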

Experiments:
[1] = inhibitors of TNFa-induced NFkB p65 translocation, primary screen, imaging, HUVEC, MLSMR starter and 10KST1 sets (AID 438;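 active = inhibition above 20% together with a positive visual image hit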;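 note: compound added about 3h40 before a 20 min TNFalpha stimulation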;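 for inhibition: signal is the nuclear over cytoplasmic p65 intensity ratio per well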); details: HUVEC TNFa-induced p65 nuclear translocation; cell count: measured here: nuclei count (cytotoxicity indicator), at 2.08 µM; inhibition: at 2 µM, stronger effect = higher value, 0% TNFa-plus-vehicle, 100% no-TNFa wells
[2] = reduction of polyQ htt aggregates in cells – imaging, exon1htt(103Q)mCFP cells, high-content imaging, primary screen (AID 483;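 active = visual image review flags a hit and inhibition of aggregation exceeds 20%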;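 note: compound exposure lasted 3 days before fixation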;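 for nuclei count: percent of the per-plate median nuclei count of sample wells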); details: exon1htt(103Q)mCFP cell line, aggregate imaging, at 2 µM; inhibition of aggregation: stronger effect = higher value; nuclei count: measured here: cell count, toxicity
[3] = endothelial E-selectin expression blockers – imaging, HUVEC, immunofluorescence, MLSMR starter and 10KST1 sets, primary screen (AID 487;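 active = visually confirmed hit in the image check and inhibition above 20%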;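 for inhibition: signal is fraction of cell area covered by stained E-selectin grains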;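 for nuclei count: 100% = median nuclei count of all wells on the same plate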); details: HUVEC TNFalpha-induced E-selectin immunofluorescence imaging, at 2 µM; inhibition: stronger effect = higher value; nuclei count: measured here: cell number, toxicity
[4] = target: Voltage-gated potassium channel subunit beta-2 (Rattus norvegicus) (UniProt P62483); assay: inhibitors of rat Kvbeta2 reductase activity – biochemical, NADPH fluorescence, primary screen (AID 622;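 active = fluorescence slope higher than the sample average by over 3 SD, cut at about -0.22 in these data, passing the limit was not always enough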;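 note: slope of raw intensity against log time taken from 70 to 1610 s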); details: recombinant KvBeta, 4-cyanobenzaldehyde reduction, at 10 µM, stronger effect = higher value
[5] = target: Voltage-gated potassium channel subunit beta-2 (Rattus norvegicus) (UniProt P62483); assay: enhancers of rat Kvbeta2 NADPH turnover – biochemical, NADPH fluorescence, primary screen (AID 623;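 active = NADPH fluorescence slope more negative than the mean of all samples by about 3 SD, 99.7% confidence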;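 note: fluorescence intensity change per second fitted from 20 to 320 s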); details: Recombinant KvBeta, NADPH fluorescence decrease slope, 10 min; at 10 µM; stronger effect = lower value
[6] = target: Alpha-2C adrenergic receptor (Homo sapiens) (UniProt P18825); assay: compounds altering alpha2C-coupled GIRK flux – cell-based, HEK293 alpha2C/GIRK1/2, thallium flux, primary screen (AID 624); details: thallium flux BTC fluorescence, at 10 µM, actives lie on both sides;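 note: slope of fluorescence ratio to pre-addition baseline per second over 15 to 24 s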
[7] = blockers of RIG-like receptor reporter activation – cell-based, Sendai virus stimulus, luciferase, 10K MLSCN set, TLR/RLR signaling modifier project, primary screen (AID 602276;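 active = inhibition at or above 50% at 10 µM; inactive = inhibition below 50%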;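 note: firefly luciferase from ISG56 promoter only with Renilla not read in this screen; 0% = Sendai virus plus DMSO and 100% = medium plus DMSO without virus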); details: HEK293 RL24 IRF3 luciferase reporter, at 10 µM, stronger effect = higher value
[8] = TLR3 IRF3 reporter activation blockers – cell-based, poly I:C stimulus, luciferase, 10K MLSCN set, primary screen (AID 602277;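 active = inhibition of the reporter signal at or above 50%; inactive = inhibition below 50%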); details: HEK293-TLR3 RL24 IRF3 luciferase reporter, at 10 µM, stronger effect = higher value

Alpha-2C adrenergic receptor (Homo sapiens), sequence (P18825 whole entry, looked up): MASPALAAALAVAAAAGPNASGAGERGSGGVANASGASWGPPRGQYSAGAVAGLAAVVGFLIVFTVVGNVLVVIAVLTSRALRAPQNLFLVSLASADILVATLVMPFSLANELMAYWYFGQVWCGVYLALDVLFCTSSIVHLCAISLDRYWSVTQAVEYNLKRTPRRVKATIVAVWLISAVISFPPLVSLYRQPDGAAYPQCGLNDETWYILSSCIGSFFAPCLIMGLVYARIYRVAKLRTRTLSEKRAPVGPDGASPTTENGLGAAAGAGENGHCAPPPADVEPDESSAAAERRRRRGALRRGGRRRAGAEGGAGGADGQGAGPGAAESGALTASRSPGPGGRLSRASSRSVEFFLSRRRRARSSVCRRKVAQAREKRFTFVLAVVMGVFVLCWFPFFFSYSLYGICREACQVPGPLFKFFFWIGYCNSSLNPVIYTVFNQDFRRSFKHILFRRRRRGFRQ
Voltage-gated potassium channel subunit beta-2 (Rattus norvegicus), sequence (P62483 whole entry, looked up): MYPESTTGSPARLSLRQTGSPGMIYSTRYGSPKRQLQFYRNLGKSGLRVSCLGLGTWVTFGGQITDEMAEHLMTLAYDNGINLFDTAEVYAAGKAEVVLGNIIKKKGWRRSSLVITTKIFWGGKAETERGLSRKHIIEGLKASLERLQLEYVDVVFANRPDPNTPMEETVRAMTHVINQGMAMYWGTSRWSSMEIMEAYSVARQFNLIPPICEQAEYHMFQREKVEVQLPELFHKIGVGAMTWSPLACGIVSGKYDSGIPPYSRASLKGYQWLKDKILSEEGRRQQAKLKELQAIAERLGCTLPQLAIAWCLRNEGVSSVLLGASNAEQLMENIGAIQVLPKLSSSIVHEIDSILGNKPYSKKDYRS

| Compound | cell count [1] | inhibition [1] | inhibition of aggregation [2] | nuclei count [2] | inhibition [3] | nuclei count [3] | fluorescence slope [4] | NADPH fluorescence slope [5] | slope [6] | inhibition [7] | inhibition [8] |
| --- | --- | --- | --- | --- | --- | --- | --- | --- | --- | --- | --- |
| COc1ccc(Cn2nnnc2C(c2ccccc2OC)N2CCC(C(N)=O)CC2)cc1 (centres undefined) | 315 | 4.4% (inactive) | 6.9% (inactive) | 74.4% | -39.5% (inactive) | 114% | -0.604 (inactive) | -4.2e-05 (inactive) | 0.00453 (inactive) | 10.7% (inactive) | 25.5% (inactive) |
| O=C(NCC(=O)N(Cc1cccs1)C(C(=O)NC1CCCC1)c1ccncc1)c1ccco1 (centres undefined) | 478 | -2.9% (inactive) | -19.3% (inactive) | 107% | -26.6% (inactive) | 114% | -0.25 (inactive) | -2e-05 (inactive) | 0.00557 (inactive) | 13.3% (inactive) | 16.2% (inactive) |
| O=c1cc(CSc2ccccn2)c2ccccc2[nH]1 | 446 | 1.4% (inactive) | 9.1% (inactive) | 74.9% | -59.6% (inactive) | 128% | -0.578 (inactive) | -3e-05 (inactive) | 0.00572 (inactive) | 10.1% (inactive) | 18.8% (inactive) |
| Cc1nc2sc(C(c3cccc(F)c3)N3CCCCC3)c(O)n2n1 (centres undefined) | 223 | -2.8% (inactive) | -5.5% (inactive) | 95.8% | -5.7% (inactive) | 120% | -0.538 (inactive) | 7.3e-06 (inactive) | 0.00555 (inactive) | 1.92% (inactive) | 19.2% (inactive) |
| CC(=O)N(CCN(C(C)=O)c1ccccc1)c1ccccc1 | 448 | -1.1% (inactive) | 4% (inactive) | 80.2% | 12.5% (inactive) | 88.5% | -0.454 (inactive) | 7e-05 (inactive) | 0.00518 (inactive) | 13.8% (inactive) | 17.2% (inactive) |
| Cc1cccc(-c2nnc(SCC#N)n2-c2cccc(Cl)c2)c1 | 651 | 10.2% (inactive) | 0.4% (inactive) | 118% | 66.1% (inactive) | 109% | -0.441 (inactive) | -2.1e-05 (inactive) | 0.00584 (inactive) | 10.9% (inactive) | 21.3% (inactive) |
| O=C(Nn1cnnc1)C1Cc2ccccc2CN1S(=O)(=O)c1ccc(F)cc1 (centres undefined) | 326 | -6.7% (inactive) | 7.4% (inactive) | 95.2% | 0.9% (inactive) | 95.6% | -0.481 (inactive) | -2.7e-05 (inactive) | 0.00658 (inactive) | 14.1% (inactive) | 24.9% (inactive) |
| COCCn1c(C)cc(C(=O)CSc2nc3ccccc3c(=O)[nH]2)c1C | 287 | -9.5% (inactive) | -2.6% (inactive) | 95.3% | -22.3% (inactive) | 114% | -0.595 (inactive) | -3.8e-05 (inactive) | 0.00437 (inactive) | -28% (inactive) | -89.1% (inactive) |
| CCCS(=O)(=O)N1CCCC(C(=O)NC(C)c2ccc3c(c2)OCCO3)C1 (centres undefined) | 719 | -10.9% (inactive) | 0.2% (inactive) | 101% | -26.6% (inactive) | 100% | -0.475 (inactive) | 1.2e-05 (inactive) | 0.00535 (inactive) | 9.72% (inactive) | 13.6% (inactive) |
| CCOc1ccccc1NC(=O)CCN1CCN(S(=O)(=O)c2ccc(Br)cc2)CC1 | 572 | -12.3% (inactive) | -10.2% (inactive) | 117% | -67.4% (inactive) | 65.1% | -0.526 (inactive) | -5.3e-05 (inactive) | 0.00415 (inactive) | 12.6% (inactive) | 21.5% (inactive) |
| CCN(CC)C(=O)C1CCCc2c1[nH]c1ccc(Cl)cc21 (centres undefined) | 674 | -18.9% (inactive) | -0.9% (inactive) | 109% | -47.8% (inactive) | 104% | -0.539 (inactive) | -3.5e-05 (inactive) | 0.00741 (inactive) | -47.5% (inactive) | -12.1% (inactive) |
| CS(=O)(=O)NCC(c1cccnc1)N1CCN(c2ccc(F)cc2)CC1 (centres undefined) | 250 | -10.2% (inactive) | 15.1% (inactive) | 33.8% | 27.3% (inactive) | 72.4% | -0.34 (inactive) | -4.2e-05 (inactive) | 0.00483 (inactive) | -3.05% (inactive) | 1.56% (inactive) |
| NC(=O)C1CCN(C(=S)c2cccs2)CC1 | 759 | 3.9% (inactive) | 12.1% (inactive) | 105% | -69.5% (inactive) | 107% | -0.49 (inactive) | -1.4e-06 (inactive) | 0.00525 (inactive) | 19.1% (inactive) | 30.8% (inactive) |
| CC(C)Cn1c(CN(Cc2ccccc2)Cc2ccccc2)nc2c1c(=O)n(C)c(=O)n2C | 567 | -1% (inactive) | 1.4% (inactive) | 124% | -12.8% (inactive) | 117% | -0.518 (inactive) | -1.8e-05 (inactive) | 0.00724 (inactive) | 9.97% (inactive) | 12.9% (inactive) |
| CCN1CCN(Cc2nc3c(c(=O)[nH]c(=O)n3C)n2Cc2ccccc2Cl)CC1 | 584 | 1% (inactive) | 7.9% (inactive) | 71.4% | -20.8% (inactive) | 95.5% | -0.583 (inactive) | -3.1e-05 (inactive) | 0.00512 (inactive) | 9.74% (inactive) | 29% (inactive) |
| N#CCCN(C(=O)Nc1ccc(Cl)cc1)c1ccccc1 | 355 | -2.1% (inactive) | -8.5% (inactive) | 98.6% | -15.7% (inactive) | 99.7% | -0.632 (inactive) | 2.2e-05 (inactive) | 0.00361 (inactive) | -5.26% (inactive) | -52.7% (inactive) |
| Cc1ccc(CN2C(=O)CCC2C(=O)NC2CCCC2)cc1 (centres undefined) | 382 | 1.3% (inactive) | 6.6% (inactive) | 103% | -19% (inactive) | 111% | -0.589 (inactive) | -3.4e-05 (inactive) | 0.00496 (inactive) | 12.8% (inactive) | 21.8% (inactive) |
| O=C(c1ccc(Cl)c(F)c1F)N1CCCC1 | 384 | 4.4% (inactive) | -11.4% (inactive) | 112% | -29.8% (inactive) | 70.2% | -0.276 (inactive) | 1.2e-05 (inactive) | 0.00949 (inactive) | -9.75% (inactive) | 11.3% (inactive) |
| CCOC(=O)c1c(NC(=O)c2cccs2)sc(C)c1C | 396 | -6% (inactive) | -20% (inactive) | 102% | -107% (inactive) | 125% | -0.307 (inactive) | 1.4e-05 (inactive) | 0.00436 (inactive) | 12.5% (inactive) | 2.83% (inactive) |
